From PubChem BioAssay
This excerpt belongs to a sample that is enriched for hits.
RBX1-CUL1 inh: inhibitors of human ROC1-CUL1 ubiquitin ligase activity | P62877+Q13616 | in vitro K48 di-Ub FRET, acceptor:donor ratio, 45 min | inhibition, % at 10 µM | hit rate 0.6% among 140,000 | AID 1347404; in the data active = inhibition above about 25%
Target sequence (P62877 whole entry, looked up): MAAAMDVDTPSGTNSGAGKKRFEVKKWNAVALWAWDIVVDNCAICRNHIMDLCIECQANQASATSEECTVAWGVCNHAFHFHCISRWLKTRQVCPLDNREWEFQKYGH
Target sequence (Q13616 whole entry, looked up): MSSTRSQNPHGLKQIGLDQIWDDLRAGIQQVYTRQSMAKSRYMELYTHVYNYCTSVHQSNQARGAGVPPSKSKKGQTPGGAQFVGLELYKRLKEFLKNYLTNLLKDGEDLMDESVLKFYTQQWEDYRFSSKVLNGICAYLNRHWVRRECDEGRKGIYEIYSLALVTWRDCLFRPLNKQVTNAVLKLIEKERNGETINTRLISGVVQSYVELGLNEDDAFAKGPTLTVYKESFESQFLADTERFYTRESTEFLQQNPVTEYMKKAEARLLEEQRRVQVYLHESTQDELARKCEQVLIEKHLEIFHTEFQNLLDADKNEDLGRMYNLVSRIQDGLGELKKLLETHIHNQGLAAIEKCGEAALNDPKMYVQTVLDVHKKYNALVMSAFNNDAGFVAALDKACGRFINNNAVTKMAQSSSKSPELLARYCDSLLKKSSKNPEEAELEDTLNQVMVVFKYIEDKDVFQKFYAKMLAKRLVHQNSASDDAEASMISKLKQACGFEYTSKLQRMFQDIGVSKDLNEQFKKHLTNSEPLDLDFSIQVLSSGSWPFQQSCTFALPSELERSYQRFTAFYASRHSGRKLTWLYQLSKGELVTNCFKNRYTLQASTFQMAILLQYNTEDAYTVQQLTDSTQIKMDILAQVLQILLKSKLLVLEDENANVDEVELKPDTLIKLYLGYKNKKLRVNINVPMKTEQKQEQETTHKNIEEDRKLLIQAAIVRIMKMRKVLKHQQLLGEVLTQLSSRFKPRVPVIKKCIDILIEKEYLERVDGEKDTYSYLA
Numbers stand for hits; . = inactive.

SMILES	RBX1-CUL1 inh
OCC1CCN(c2ncc3c(n2)CCCC3NC23CC4CC(CC(C4)C2)C3)CC1 (configuration not stated)	.
CCCN1C(=O)/C(=C/c2ccc(N(C)C)cc2)SC1=S	.
O=C(NCc1cccnc1N1CCCCCCC1)c1cscn1	.
CCCOC(=O)c1cc(-c2ccc(/C=C3/C(=O)NN(c4ccc(CC)cc4)C3=O)o2)ccc1Cl	.
CCOc1cc(C=C2C(=O)NC(=S)NC2=O)cc(Cl)c1OCc1ccc(C(=O)O)cc1	50
O=C1OC(c2ccc(Cl)cc2)=NC1C=Nc1ccccc1O (configuration not stated)	.
CC1=NOC(=O)/C1=C\c1ccc(-c2cc(Cl)ccc2Cl)o1	97
COc1cc(CC2=NC(=O)N(CC(=O)Nc3cccc(C)c3)C2=O)cc(Cl)c1O	.
C/C(=C\c1ccccc1)CN1C[C@H](O)[C@@H](N2CCOCC2)C1	.
CCCNS(=O)(=O)c1cc(Cl)c(Cl)cc1C	.
CCOC(=O)c1c(C)oc2cc(Br)c(O)c(CN(C)C)c12	.
Cc1ccc(C2C(C#N)C(=N)SC(=N)C2C#N)o1 (configuration not stated)	39.9
O=C1NC(=S)N=C1Cc1cc(Br)cc(Br)c1O	.
CCCN1C(=O)c2ccc(C(=O)Nc3ccc(Br)cc3C(=O)O)cc2C1=O	.
O=C1c2cc(Cl)ccc2OCC1Br (configuration not stated)	.
CCCc1cc(=O)n(C)c(CC(=O)c2ccc(Cl)cc2)n1	.
Cc1ccc2oc3ccccc3c(=O)c2c1	.
CC[n+]1c(/C=C/c2ccc3c(c2)c2ccccc2n3C)ccc2ccccc21	69
CCOC(=O)C(NC(C)=O)(Nc1ccc(OC(F)(F)F)cc1)C(F)(F)F (configuration not stated)	.
Cn1nccc1C(=O)N1CCCC(CCc2ccc(F)cc2F)C1 (configuration not stated)	.
CC(C)Cn1c(SCc2ccc(Br)cc2)nnc1-c1ccccc1	.
O=[N+]([O-])c1ccc(C2C3CC=CC3c3c4c(cc5ccccc35)C3C=CCC3CN42)cc1 (configuration not stated)	.
CCCCN1C(=O)C(=Cc2cccs2)C(=O)N(CCCC)C1=S	.
CC(NC(=O)c1ccc(Br)cc1Br)c1ccccc1 (configuration not stated)	.
COc1cccc(-c2nc3cc(NC(=S)NC(=O)c4cccnc4)ccc3o2)c1	.
SMILES	RBX1-CUL1 inh
COc1ccccc1C1NCCS1 (configuration not stated)	33.1
Cc1ccccc1S(=O)(=O)NCCC(C)C	.
CC1(CCC(=O)N2CCC(C3CCN(Cc4cccc(F)c4F)CC3)C2)CC1 (configuration not stated)	.
Cc1ccc(OCCCOc2ccccc2/C=C2\C(=O)NN(c3ccccc3)C2=O)cc1	36
O=C(COc1ccc(Cl)cc1Cl)Nc1nnc(COc2ccc(Cl)cc2)s1	.
CN1CCN(C(=O)c2c(NC(=O)c3ccccc3)sc3c2CCCC3)CC1	.
CC1C(=NC(=O)CSc2nnc(-c3ccccc3)n2-c2ccccc2)C(=O)N(c2ccccc2)N1C (configuration not stated)	.
CCc1ccc(-c2cc(C(F)(F)F)n3nc(C(=O)N(C)Cc4cn(CC)nc4C)cc3n2)s1	.
Cc1c(C(=O)O)cccc1-c1ccc(/C=C2/SC(=O)N(Cc3cc4c(cc3Cl)OCO4)C2=O)o1	.
CN(C)c1ccc(/C=C/C2=NC(=O)NC(=O)C2)cc1	.
CCCCCCCCCCCCCCCC[n+]1ccc(/C=C/c2ccc(N(C)C)cc2)cc1	29
O=C1NN(c2ccc(Cl)c(Cl)c2)C(=O)/C1=C\c1c2ccccc2cc2ccccc12	.
Cc1nc2c(=O)n(C)c(=O)n(C)c2nc1Cl	71
O=C(O)COc1ccc(/C=C2/SC(=O)N(Cc3ccc(F)cc3)C2=O)cc1Br	.
COc1ccc(CN2CCC(C(Cc3ccccc3F)N(C)Cc3cn(C)nc3C)CC2)c(O)c1 (configuration not stated)	.
Cc1ccccc1Cn1nc(C)c(NC(=O)C(Sc2ccccc2)c2ccccc2)c1C (configuration not stated)	.
Cc1ccc(COc2ccc(Cl)cc2/C=C2\C(=O)NN(c3ccccc3)C2=O)cc1	.
O=C1CC(c2ccccc2)CC2=Nc3ccccc3NC(c3cccc4ccccc34)C12 (configuration not stated)	.
COC(=O)CN(C)C(=O)CC(c1ccccc1)c1ccccc1C (configuration not stated)	.
CCOC(=O)c1nn(-c2ccccc2C(=O)O)c(=O)c2c(N)sc(Br)c12	33
CCCN1CCC(NC(=O)COc2ccccc2Cl)CC1	.
Cc1ccc(C2c3c(n[nH]c3C)OC(=N)C2C#N)o1 (configuration not stated)	.
CCOC(=O)c1cccc(NC(=O)C(C)CC)c1 (configuration not stated)	.
CCCCC(=O)Nc1ccccc1O	.
CCN1CCN(C(=O)c2cc3c(=O)n4cc(C)ccc4nc3n2C)CC1	.
SMILES	RBX1-CUL1 inh
COc1cc(Cl)cc(C=C2C(=O)N(C)C(=O)N(C)C2=O)c1O	.
COC(=O)C1C2(C)N=c3s/c(=C\c4cc(Cl)cc(Cl)c4O)c(=O)n3C3c4ccccc4OC312 (configuration not stated)	41
Cc1ccc(-c2nn3c(N)c(C#N)nnc3c2Cl)cc1	94
CC1=Nc2ncnn2C(c2sccc2C)C1C(=O)Nc1cc(Cl)ccc1C (configuration not stated)	.
COC(=O)C1=C(C)N(c2cccc(OC)c2)C(=O)/C1=C\c1cc2c(cc1Br)OCO2	.
O=c1c2ccccc2nnn1Cc1ccccc1	.
Cc1cccc(C)c1NC(=O)CN1C(=O)c2cccc3cccc1c23	.
Clc1ccc(-c2nc(N3CCN(c4ccccc4Cl)CC3)nc3ccccc23)cc1	.
Cc1ccc(NC(=O)c2cccs2)c(Br)c1	.
Cc1ccc(C2C(C(=O)c3ccc(OCc4ccccc4)c(C)c3)C(=O)C(=O)N2CCN(C)C)cc1 (configuration not stated)	72.0
Cc1cccc(OCC(=O)NCC(=O)N/N=C/c2ccc(-c3ccc(C(=O)O)cc3)o2)c1	.
COc1cccc(C2C3=C(N=c4s/c(=C/c5ccc(O)c(OC)c5)c(=O)n42)c2ccccc2CC3)c1 (configuration not stated)	.
COCC(=O)N1CCC(Oc2ccc(C(=O)N(C)Cc3cnn(C)c3)cc2)CC1	.
COc1cc2c(cc1OC)C(=O)CCS2	.
O=C(Cc1cccs1)Nc1ccc(Cc2cccc(NC(=O)Cc3cccs3)c2C(=O)O)cc1C(=O)O	27
CN1CCC(N2C[C@H]3OC(=O)N(CCc4cccc(Cl)c4)[C@H]3C2)CC1	.
O=C1C(=Cc2ccc(-c3cc(Cl)ccc3Cl)o2)C(=O)N(c2ccccc2)C(=S)N1c1ccccc1	.
CCOC(=O)N1CCc2c(sc3nc(SCC#N)n(N)c(=O)c23)C1	.
CCCCCCC(=O)Oc1ccc(N2C(=O)C3C4CC(C(Br)C4Br)C3C2=O)cc1 (configuration not stated)	.
CN(CC(=O)O)c1ncc(-c2nnnn2-c2ccccc2)c(-c2ccccc2Cl)n1	.
O=C(O)c1cc2c3c(c1)C1CC=CC1C(c1ccc(Br)cc1)N3CC1CC=CC21 (configuration not stated)	101.5
CCn1c(O)c(C=C2C(C)=Nc3ccccc32)c(=O)[nH]c1=S	.
CCCC1c2c(C)nn(-c3ccccc3)c2N=C2C(Nc3ccc(OC)cc3)=Nc3ccccc3N21 (configuration not stated)	.
